NFkB binder: binders of NF-kB p50 subunit, primary screen, biochemical, small molecule microarray, anti-His fluorescence; Nuclear factor NF-kappa-B p105 subunit (Homo sapiens), P19838; 1.3% of 17,000 active; calls only; AID 624139, 2012; anti-His fluorescence binding;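 active = spot fluorescence over background significantly raised, with a chance value under 7% in all four replicate spots of the compound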;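 also: probe protein is his-tagged human p50 processed subunit at 1 µg/ml; raw spot fluorescence signals with no normalization applied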
Target sequence (P19838 1-433 limits assumed): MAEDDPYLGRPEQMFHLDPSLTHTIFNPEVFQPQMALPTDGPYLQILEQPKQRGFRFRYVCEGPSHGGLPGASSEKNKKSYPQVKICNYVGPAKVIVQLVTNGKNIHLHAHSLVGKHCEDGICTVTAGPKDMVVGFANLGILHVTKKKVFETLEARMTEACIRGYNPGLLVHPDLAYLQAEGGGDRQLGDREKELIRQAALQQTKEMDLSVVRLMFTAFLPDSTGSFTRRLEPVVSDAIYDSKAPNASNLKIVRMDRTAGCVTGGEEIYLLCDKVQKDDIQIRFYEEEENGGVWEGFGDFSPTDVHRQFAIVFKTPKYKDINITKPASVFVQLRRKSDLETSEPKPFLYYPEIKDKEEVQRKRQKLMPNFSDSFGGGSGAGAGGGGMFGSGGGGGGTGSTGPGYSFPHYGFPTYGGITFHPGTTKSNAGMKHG
c-Myc SMM: binders of human c-Myc, primary screen, biochemical, small molecule microarray, anti-His fluorescence | Myc proto-oncogene protein (Homo sapiens), P01106 | His-c-Myc binding | calls only | 1.5% of 17,000 active;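 active = spot fluorescence over background with P-value below 7% in all four replicate spots, showing protein binding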;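 also: score is binary with 100 for all four spots passing and 0 otherwise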
p53 mut binder: binders of human mutant p53, primary screen, biochemical, small molecule microarray, anti-GST fluorescence. small molecule microarray binding. calls only. 0.4% of 17,000 active. AID 624136, 2012;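 active = compounds whose four printed spots each glow above background more than chance allows, each with a p-value under 7%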
STAT3 binder: STAT3 binders, primary screen, biochemical, small molecule microarray, single point, set 2. Signal transducer and activator of transcription 3 (Homo sapiens), P40763. His-STAT3 binding, anti-His fluorescence. calls only. 0.2% of 17,000 active;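 active = compounds whose four printed spots each show fluorescence over background unusually high for their array block, chance value under 7%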
* marks the source's active call; other numbers are inactive results. Rows were chosen to be rich in hits. Some 2.5% of all compounds tested hit in one or more screens of this group.

Results for COc1ccc(C(=O)CSc2nc3ccccc3c(=O)[nH]2)cc1OC ?
NFkB binder: inactive; c-Myc SMM: inactive; p53 mut binder: inactive; STAT3 binder: inactive

How did Cc1noc(C)c1NC(=O)Nc1ccc2c(c1)C(=O)N([C@@H](C)CO)C[C@H](C)[C@@H](CN(C)C(=O)C1CCCCC1)OCCCC[C@H](C)O2 do in these assays?
NFkB binder: inactive; c-Myc SMM: active; p53 mut binder: inactive; STAT3 binder: inactive

Results for COc1ccc(OC)c(NC(=O)CSc2nnnn2C)c1 ?
NFkB binder: inactive; c-Myc SMM: inactive; p53 mut binder: inactive; STAT3 binder: inactive

How did CC(C)(C)OC(=O)CC[C@]12N=C(c3ccc(OCCCO)cc3)O[C@H]1c1ccccc1CN(CCS(=O)(=O)c1ccccc1)C2=O do in these assays?
NFkB binder: inactive; c-Myc SMM: inactive; p53 mut binder: inactive; STAT3 binder: inactive

Results for COc1cc2c(cc1OC)CN(C(=O)[C@@H]1[C@H]3C(=O)O[C@H](c4ccccc4)[C@H](c4ccccc4)N3[C@H](c3ccc(OCCO)cc3)[C@@]13C(=O)Nc1ccccc13)CC2 ?
NFkB binder: inactive; c-Myc SMM: inactive; p53 mut binder: inactive; STAT3 binder: inactive

Results for C[C@H]1CCCCO[C@@H](CN(C)CC2CCCCC2)[C@@H](C)CN([C@@H](C)CO)C(=O)c2cc(NC(=O)C3CCCCC3)ccc2O1 ?
NFkB binder: active; c-Myc SMM: inactive; p53 mut binder: inactive; STAT3 binder: inactive

What do the screens show for `COC(=O)c1cccc2nc3c(C(C)O)cccc3nc12` (configuration not stated)?
NFkB binder: inactive; c-Myc SMM: active; p53 mut binder: inactive; STAT3 binder: inactive

What do the screens show for `C[C@@H]1O[C@@H](O[C@H]2[C@H](O)[C@@H](O)[C@H](O[C@H]3[C@H](O[C@H]4CC[C@@]5(C)C(=CC[C@H]6C7C[C@@H]8O[C@]9(CC[C@@](C)(CO[C@@H]%10O[C@H](CO)[C@@H](O)[C@H](O)[C@H]%10O)O9)[C@H](C)C8[C@@]7(C)CCC65)C4)O[C@H](CO)[C@@H](O)[C@@H]3O)O[C@@H]2CO)[C@H](O)[C@H](O)[C@H]1O` (some centres not stated)?
NFkB binder: inactive; c-Myc SMM: inactive; p53 mut binder: inactive; STAT3 binder: inactive

What do the screens show for `COc1ccc(Cl)cc1NC(=S)NCCCN1CCCC1=O`?
NFkB binder: inactive; c-Myc SMM: active; p53 mut binder: inactive; STAT3 binder: inactive

What do the screens show for `c1ccc(-c2cn3c4ccccc4n(CCN4CCOCC4)c3n2)cc1`?
NFkB binder: inactive; c-Myc SMM: active; p53 mut binder: inactive; STAT3 binder: inactive

Results for C[C@@H]1CCCCO[C@H](CN(C)C(=O)C2CCCCC2)[C@@H](C)CN([C@@H](C)CO)C(=O)c2cc(NC(=O)c3ccncc3)ccc2O1 ?
NFkB binder: active; c-Myc SMM: inactive; p53 mut binder: inactive; STAT3 binder: inactive

How did O=C(O)CCNC(=O)c1cncc(Br)c1 do in these assays?
NFkB binder: inactive; c-Myc SMM: active; p53 mut binder: inactive; STAT3 binder: inactive

Results for C[C@@H]1CN([C@@H](C)CO)C(=O)c2cccc(NC(=O)NC3CCCCC3)c2O[C@@H]1CN(C)C(=O)Nc1ccc(C(F)(F)F)cc1 ?
NFkB binder: active; c-Myc SMM: active; p53 mut binder: inactive; STAT3 binder: inactive

Results for C[C@@H]1CN([C@H](C)CO)C(=O)c2cc(NC(=O)Nc3ccc4c(c3)OCO4)ccc2O[C@H]1CN(C)CC1CCCCC1 ?
NFkB binder: inactive; c-Myc SMM: inactive; p53 mut binder: inactive; STAT3 binder: inactive

How did O=C1O[C@@H](c2ccccc2)[C@@H](c2ccccc2)N2[C@@H](c3ccc(OCCO)cc3)[C@]3(C(=O)Nc4ccccc43)[C@@H](C(=O)N3CCCCCCC3)[C@H]12 do in these assays?
NFkB binder: active; c-Myc SMM: active; p53 mut binder: active; STAT3 binder: inactive

Results for Cc1noc(C)c1NC(=O)N(C)C[C@H]1Oc2c(NS(=O)(=O)c3ccccc3)cccc2C(=O)N([C@@H](C)CO)C[C@@H]1C ?
NFkB binder: inactive; c-Myc SMM: inactive; p53 mut binder: inactive; STAT3 binder: inactive

Results for CC(=O)Nc1cccc(NC(=O)c2cc(-c3ccccn3)nc3ccc(Cl)cc23)c1 ?
NFkB binder: inactive; c-Myc SMM: inactive; p53 mut binder: inactive; STAT3 binder: inactive

What do the screens show for `O=C(NCc1c(OC(=O)c2ccccc2[N+](=O)[O-])ccc2ccccc12)c1ccccc1`?
NFkB binder: inactive; c-Myc SMM: inactive; p53 mut binder: inactive; STAT3 binder: inactive

How did COc1cc(S(=O)(=O)n2nnc3ccccc32)c(OC)cc1Cl do in these assays?
NFkB binder: inactive; c-Myc SMM: active; p53 mut binder: inactive; STAT3 binder: inactive

What do the screens show for `C[C@H](CO)N1C[C@H](C)[C@@H](CN(C)C(=O)Nc2ccc(C(F)(F)F)cc2)Oc2c(NC(=O)NC3CCCCC3)cccc2C1=O`?
NFkB binder: active; c-Myc SMM: active; p53 mut binder: inactive; STAT3 binder: inactive

What do the screens show for `C[C@@H]1CN([C@H](C)CO)C(=O)c2cc(NC(=O)Nc3ccc4c(c3)OCO4)ccc2O[C@@H]1CN(C)CC1CCCCC1`?
NFkB binder: inactive; c-Myc SMM: inactive; p53 mut binder: active; STAT3 binder: inactive

What do the screens show for `COC(=O)C(CC#Cc1ccc2c(c1)[C@]1(C(=O)N2)[C@H](C(=O)N2CCc3cc(OC)c(OC)cc3C2)[C@H]2C(=O)O[C@H](c3ccccc3)[C@H](c3ccccc3)N2[C@@H]1c1ccc(OCCO)cc1)C(=O)OC`?
NFkB binder: inactive; c-Myc SMM: inactive; p53 mut binder: inactive; STAT3 binder: inactive

What do the screens show for `CCC(C)C(NC(=O)C(C)(C)NC(=O)C(C)(CC)NC(=O)C(N)Cc1c[nH]c2ccccc12)C(=O)NC(=O)CCC(NC(C)=O)C(=O)O` (configuration not stated)?
NFkB binder: inactive; c-Myc SMM: inactive; p53 mut binder: inactive; STAT3 binder: inactive

Results for C[C@H](CO)N1C[C@H](C)[C@H](CN(C)S(=O)(=O)c2ccccc2)OCCCC[C@H](C)Oc2ccc(N(C)C)cc2C1=O ?
NFkB binder: active; c-Myc SMM: inactive; p53 mut binder: active; STAT3 binder: inactive

How did CCN(CC(=O)Nc1ccccc1C)S(=O)(=O)c1ccc(Br)cc1 do in these assays?
NFkB binder: inactive; c-Myc SMM: inactive; p53 mut binder: inactive; STAT3 binder: inactive

How did C[C@@H]1CN([C@@H](C)CO)C(=O)c2cc(NS(C)(=O)=O)ccc2O[C@@H](C)CCCCO[C@@H]1CN(C)C(=O)CCCN(C)C do in these assays?
NFkB binder: inactive; c-Myc SMM: inactive; p53 mut binder: inactive; STAT3 binder: inactive
